Laboratory results: ChEMBL document CHEMBL1961873, “Compounds: GSK PKIS; Assays: Nanosyn kinase panel” (2012)

Tests used:
[1] = molecular target: Mitogen-activated protein kinase 3 (Homo sapiens) (UniProt P27361); details: at 1 µM;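 also: values are mean percent inhibition of MAPK3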
[2] = molecular target: SRSF protein kinase 3 (Homo sapiens) (UniProt Q9UPE1); details: at 0.1 µM
[3] = molecular target: SRSF protein kinase 3 (Homo sapiens) (UniProt Q9UPE1); details: at 1 µM
[4] = molecular target: Mitogen-activated protein kinase 14 (Homo sapiens) (UniProt Q16539); details: at 0.1 µM
[5] = molecular target: Mitogen-activated protein kinase 14 (Homo sapiens) (UniProt Q16539); details: at 1 µM
[6] = molecular target: Mitogen-activated protein kinase 11 (Homo sapiens) (UniProt Q15759); details: at 0.1 µM
[7] = molecular target: Mitogen-activated protein kinase 11 (Homo sapiens) (UniProt Q15759); details: at 1 µM
[8] = molecular target: T1, Mitogen-activated protein kinase 13 (Homo sapiens) (UniProt O15264); details: at 0.1 µM
T1 sequence (whole entry): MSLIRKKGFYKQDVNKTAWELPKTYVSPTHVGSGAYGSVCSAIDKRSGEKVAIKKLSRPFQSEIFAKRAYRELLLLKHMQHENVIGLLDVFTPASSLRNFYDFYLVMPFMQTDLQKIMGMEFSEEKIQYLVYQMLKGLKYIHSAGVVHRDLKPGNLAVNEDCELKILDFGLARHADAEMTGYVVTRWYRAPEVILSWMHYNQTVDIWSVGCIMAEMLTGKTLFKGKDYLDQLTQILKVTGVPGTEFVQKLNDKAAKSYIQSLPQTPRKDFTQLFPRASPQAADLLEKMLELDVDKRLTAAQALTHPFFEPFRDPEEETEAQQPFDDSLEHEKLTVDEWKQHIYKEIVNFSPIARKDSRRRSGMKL

[9] = molecular target: T1, Mitogen-activated protein kinase 13 (Homo sapiens); details: at 1 µM
[10] = molecular target: T2, Mitogen-activated protein kinase 12 (Homo sapiens) (UniProt P53778); details: at 0.1 µM
T2 sequence (whole entry): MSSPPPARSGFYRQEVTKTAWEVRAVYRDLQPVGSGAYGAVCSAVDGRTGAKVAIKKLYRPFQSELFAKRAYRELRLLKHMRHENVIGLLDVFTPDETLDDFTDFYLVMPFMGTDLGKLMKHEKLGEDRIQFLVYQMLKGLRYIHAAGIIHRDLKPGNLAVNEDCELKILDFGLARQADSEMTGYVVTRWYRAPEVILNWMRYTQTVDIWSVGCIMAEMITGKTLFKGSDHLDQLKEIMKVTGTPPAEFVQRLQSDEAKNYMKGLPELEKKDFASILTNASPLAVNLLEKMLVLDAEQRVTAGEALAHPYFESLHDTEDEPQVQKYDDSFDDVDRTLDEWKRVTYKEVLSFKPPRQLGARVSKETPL

[11] = molecular target: T2, Mitogen-activated protein kinase 12 (Homo sapiens); details: at 1 µM
[12] = molecular target: SRSF protein kinase 1 (Homo sapiens) (UniProt Q96SB4); details: at 0.1 µM
[13] = molecular target: SRSF protein kinase 1 (Homo sapiens) (UniProt Q96SB4); details: at 1 µM
[14] = molecular target: Phosphatidylinositol 4,5-bisphosphate 3-kinase catalytic subunit alpha isoform (Homo sapiens) (UniProt P42336); details: at 0.1 µM
[15] = molecular target: Phosphatidylinositol 4,5-bisphosphate 3-kinase catalytic subunit alpha isoform (Homo sapiens) (UniProt P42336); details: at 1 µM
[16] = molecular target: T3, Phosphatidylinositol 4,5-bisphosphate 3-kinase catalytic subunit delta isoform (Homo sapiens) (UniProt O00329); details: at 0.1 µM
T3 sequence (whole entry): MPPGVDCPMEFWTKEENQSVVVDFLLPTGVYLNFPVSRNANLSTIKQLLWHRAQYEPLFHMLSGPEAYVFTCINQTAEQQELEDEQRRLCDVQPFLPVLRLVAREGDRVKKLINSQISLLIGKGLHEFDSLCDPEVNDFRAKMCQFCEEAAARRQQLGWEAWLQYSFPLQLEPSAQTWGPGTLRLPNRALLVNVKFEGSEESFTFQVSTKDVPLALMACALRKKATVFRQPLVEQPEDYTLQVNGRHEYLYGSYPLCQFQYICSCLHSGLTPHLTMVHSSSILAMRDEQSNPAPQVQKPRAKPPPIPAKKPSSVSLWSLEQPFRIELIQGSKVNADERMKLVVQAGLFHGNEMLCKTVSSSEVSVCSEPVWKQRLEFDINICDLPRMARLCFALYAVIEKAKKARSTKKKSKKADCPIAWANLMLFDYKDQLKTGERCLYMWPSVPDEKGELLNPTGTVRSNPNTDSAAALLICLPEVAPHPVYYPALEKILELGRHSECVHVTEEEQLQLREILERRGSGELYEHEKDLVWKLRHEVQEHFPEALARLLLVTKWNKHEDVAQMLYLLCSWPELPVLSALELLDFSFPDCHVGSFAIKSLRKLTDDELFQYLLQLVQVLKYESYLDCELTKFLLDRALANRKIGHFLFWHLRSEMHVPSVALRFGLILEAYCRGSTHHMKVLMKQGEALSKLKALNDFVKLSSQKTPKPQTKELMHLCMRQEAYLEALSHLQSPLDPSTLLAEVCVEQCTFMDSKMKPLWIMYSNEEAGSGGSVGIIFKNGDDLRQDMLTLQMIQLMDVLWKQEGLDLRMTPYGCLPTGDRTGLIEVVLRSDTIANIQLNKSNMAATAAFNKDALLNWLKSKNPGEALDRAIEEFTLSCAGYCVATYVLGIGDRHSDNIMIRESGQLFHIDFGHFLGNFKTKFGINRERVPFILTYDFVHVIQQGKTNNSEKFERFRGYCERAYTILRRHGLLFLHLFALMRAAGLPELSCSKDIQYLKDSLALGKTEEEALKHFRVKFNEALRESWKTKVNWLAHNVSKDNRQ

[17] = molecular target: T3, Phosphatidylinositol 4,5-bisphosphate 3-kinase catalytic subunit delta isoform (Homo sapiens); details: at 1 µM
[18] = molecular target: Phosphatidylinositol 4-kinase beta (Homo sapiens) (UniProt Q9UBF8); details: at 0.1 µM
[19] = molecular target: Phosphatidylinositol 4-kinase beta (Homo sapiens) (UniProt Q9UBF8); details: at 1 µM
[20] = molecular target: Sphingosine kinase 1 (Homo sapiens) (UniProt Q9NYA1); details: at 0.1 µM;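 also: mean percent inhibition of SPHK1 activity, measured within the GSK PKIS screening panel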
Sequence of Sphingosine kinase 1 (Homo sapiens) (Q9NYA1 whole entry): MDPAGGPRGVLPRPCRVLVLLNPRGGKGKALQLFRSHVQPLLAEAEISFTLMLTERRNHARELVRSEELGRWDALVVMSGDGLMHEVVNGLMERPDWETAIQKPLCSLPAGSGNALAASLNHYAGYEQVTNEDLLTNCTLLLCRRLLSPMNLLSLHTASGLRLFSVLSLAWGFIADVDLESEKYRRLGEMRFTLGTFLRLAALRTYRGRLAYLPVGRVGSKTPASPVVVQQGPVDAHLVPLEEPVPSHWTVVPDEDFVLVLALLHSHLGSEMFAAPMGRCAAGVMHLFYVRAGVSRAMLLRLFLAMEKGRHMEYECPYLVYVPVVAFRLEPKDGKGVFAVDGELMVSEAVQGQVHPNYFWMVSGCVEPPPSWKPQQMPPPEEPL

Sequence of SRSF protein kinase 1 (Homo sapiens) (Q96SB4 whole entry, canonical isoform): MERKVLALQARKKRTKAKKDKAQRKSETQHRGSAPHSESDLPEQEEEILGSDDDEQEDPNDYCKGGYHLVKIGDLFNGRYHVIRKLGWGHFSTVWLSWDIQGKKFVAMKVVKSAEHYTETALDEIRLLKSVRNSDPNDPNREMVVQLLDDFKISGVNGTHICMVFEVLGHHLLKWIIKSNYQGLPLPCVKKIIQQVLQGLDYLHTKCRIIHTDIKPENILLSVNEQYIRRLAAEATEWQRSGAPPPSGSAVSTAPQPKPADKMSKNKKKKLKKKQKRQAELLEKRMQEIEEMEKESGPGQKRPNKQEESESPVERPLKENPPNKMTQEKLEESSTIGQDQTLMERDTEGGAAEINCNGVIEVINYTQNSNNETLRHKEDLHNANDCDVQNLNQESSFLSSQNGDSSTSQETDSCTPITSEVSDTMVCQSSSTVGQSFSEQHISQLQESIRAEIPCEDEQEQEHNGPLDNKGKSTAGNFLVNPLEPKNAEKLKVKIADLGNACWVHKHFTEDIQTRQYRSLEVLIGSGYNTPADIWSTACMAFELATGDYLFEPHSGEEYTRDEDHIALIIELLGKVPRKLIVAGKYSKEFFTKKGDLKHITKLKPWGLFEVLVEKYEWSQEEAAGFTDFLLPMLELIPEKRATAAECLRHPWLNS
Sequence of Mitogen-activated protein kinase 11 (Homo sapiens) (Q15759 whole entry): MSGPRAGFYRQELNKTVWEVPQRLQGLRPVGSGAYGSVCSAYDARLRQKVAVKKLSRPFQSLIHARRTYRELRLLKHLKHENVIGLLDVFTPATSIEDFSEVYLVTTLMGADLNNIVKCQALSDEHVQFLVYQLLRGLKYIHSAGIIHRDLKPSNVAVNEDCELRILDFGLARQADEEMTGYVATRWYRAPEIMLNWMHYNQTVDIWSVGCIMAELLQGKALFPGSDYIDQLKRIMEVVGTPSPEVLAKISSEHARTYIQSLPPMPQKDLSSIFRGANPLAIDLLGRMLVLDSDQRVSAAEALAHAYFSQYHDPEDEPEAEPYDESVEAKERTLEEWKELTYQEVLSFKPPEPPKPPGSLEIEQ
Sequence of Phosphatidylinositol 4-kinase beta (Homo sapiens) (Q9UBF8 2-816 limits assumed): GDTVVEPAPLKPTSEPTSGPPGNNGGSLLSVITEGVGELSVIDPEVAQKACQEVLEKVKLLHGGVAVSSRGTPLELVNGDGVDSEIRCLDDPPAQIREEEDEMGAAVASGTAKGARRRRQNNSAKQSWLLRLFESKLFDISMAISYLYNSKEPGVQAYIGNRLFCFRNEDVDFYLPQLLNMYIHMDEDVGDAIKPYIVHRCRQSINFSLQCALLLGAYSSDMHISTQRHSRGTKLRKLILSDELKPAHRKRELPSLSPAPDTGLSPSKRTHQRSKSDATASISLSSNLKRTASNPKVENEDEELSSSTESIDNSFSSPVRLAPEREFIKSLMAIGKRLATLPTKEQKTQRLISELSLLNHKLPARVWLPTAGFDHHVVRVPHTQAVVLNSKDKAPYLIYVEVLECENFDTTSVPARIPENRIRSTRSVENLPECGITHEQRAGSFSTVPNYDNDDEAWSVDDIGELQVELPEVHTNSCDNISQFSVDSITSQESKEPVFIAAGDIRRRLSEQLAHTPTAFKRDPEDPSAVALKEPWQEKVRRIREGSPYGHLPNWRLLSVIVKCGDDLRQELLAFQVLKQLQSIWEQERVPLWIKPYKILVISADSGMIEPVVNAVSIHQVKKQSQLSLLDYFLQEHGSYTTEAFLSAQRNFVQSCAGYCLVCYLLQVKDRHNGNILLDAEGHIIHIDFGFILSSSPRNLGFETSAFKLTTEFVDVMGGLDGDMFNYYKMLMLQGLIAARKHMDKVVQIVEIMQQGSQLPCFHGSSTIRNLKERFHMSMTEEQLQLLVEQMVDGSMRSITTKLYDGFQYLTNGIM
Sequence of SRSF protein kinase 3 (Homo sapiens) (Q9UPE1 whole entry): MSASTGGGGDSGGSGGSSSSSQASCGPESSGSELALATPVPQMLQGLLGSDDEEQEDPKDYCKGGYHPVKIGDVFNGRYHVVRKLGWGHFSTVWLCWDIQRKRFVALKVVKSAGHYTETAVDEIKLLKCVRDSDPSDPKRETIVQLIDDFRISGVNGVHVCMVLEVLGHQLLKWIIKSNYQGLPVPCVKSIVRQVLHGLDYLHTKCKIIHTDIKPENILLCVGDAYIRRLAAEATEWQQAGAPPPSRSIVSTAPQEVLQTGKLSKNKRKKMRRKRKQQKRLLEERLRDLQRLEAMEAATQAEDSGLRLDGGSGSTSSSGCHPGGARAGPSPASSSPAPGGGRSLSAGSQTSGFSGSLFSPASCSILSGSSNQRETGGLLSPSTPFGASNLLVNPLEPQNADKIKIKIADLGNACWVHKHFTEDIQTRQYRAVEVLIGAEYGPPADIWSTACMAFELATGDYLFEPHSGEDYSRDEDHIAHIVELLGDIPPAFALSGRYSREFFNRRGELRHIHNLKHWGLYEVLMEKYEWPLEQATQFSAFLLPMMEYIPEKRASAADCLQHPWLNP
Sequence of Mitogen-activated protein kinase 14 (Homo sapiens) (Q16539 whole entry): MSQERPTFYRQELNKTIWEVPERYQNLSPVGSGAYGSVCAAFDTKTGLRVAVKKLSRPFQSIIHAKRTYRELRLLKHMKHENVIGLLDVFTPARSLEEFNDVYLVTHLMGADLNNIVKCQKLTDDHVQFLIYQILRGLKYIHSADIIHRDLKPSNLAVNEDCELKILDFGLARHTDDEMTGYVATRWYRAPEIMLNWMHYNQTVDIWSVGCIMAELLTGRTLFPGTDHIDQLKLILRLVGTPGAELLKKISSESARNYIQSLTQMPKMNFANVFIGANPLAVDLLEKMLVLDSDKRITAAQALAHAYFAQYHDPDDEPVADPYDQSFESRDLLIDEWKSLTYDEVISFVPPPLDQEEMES
Sequence of Phosphatidylinositol 4,5-bisphosphate 3-kinase catalytic subunit alpha isoform (Homo sapiens) (P42336 whole entry, canonical isoform): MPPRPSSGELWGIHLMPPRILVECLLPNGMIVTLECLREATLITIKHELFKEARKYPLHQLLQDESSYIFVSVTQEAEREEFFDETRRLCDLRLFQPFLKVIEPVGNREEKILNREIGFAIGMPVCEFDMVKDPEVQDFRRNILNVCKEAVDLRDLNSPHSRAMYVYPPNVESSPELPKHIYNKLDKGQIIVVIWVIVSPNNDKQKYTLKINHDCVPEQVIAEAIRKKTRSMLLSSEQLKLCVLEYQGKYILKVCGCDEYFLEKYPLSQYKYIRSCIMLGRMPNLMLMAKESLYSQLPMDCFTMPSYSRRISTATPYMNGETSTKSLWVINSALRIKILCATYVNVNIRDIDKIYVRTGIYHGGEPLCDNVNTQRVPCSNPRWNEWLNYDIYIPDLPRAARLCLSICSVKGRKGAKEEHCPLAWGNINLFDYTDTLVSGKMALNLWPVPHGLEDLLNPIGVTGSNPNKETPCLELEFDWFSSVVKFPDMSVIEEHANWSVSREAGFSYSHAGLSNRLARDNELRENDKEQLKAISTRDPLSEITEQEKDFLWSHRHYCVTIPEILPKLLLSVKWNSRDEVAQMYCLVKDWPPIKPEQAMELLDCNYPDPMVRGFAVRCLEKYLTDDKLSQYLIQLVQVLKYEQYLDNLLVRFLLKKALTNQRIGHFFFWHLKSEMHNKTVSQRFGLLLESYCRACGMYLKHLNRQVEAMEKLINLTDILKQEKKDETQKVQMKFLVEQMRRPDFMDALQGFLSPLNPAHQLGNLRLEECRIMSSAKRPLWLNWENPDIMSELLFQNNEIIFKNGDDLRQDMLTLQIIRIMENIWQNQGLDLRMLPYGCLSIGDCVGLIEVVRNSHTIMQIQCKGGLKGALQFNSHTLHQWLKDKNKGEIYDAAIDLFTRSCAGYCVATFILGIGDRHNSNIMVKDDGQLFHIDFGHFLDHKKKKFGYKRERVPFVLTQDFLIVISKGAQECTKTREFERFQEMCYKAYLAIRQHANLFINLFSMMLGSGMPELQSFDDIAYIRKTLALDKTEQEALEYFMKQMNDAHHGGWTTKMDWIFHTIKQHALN
Sequence of Mitogen-activated protein kinase 3 (Homo sapiens) (P27361 whole entry): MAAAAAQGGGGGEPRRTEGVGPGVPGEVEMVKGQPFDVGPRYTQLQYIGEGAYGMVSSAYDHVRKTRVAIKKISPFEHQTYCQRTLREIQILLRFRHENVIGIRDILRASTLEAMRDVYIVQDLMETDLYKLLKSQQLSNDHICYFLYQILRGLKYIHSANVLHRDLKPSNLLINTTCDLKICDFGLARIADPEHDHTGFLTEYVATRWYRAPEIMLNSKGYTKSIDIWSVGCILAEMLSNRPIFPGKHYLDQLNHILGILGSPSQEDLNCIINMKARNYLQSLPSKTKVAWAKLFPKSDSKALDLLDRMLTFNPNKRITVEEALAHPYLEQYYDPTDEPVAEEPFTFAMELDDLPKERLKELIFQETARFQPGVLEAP

SMILES | inhibition [1] [%] | inhibition [2] [%] | inhibition [3] [%] | inhibition [4] [%] | inhibition [5] [%] | inhibition [6] [%] | inhibition [7] [%] | inhibition [8] [%] | inhibition [9] [%] | inhibition [10] [%] | inhibition [11] [%] | inhibition [12] [%] | inhibition [13] [%] | inhibition [14] [%] | inhibition [15] [%] | inhibition [16] [%] | inhibition [17] [%] | inhibition [18] [%] | inhibition [19] [%] | inhibition [20] [%]
CC1=C(C(=O)Nc2ccc3[nH]ncc3c2)C(c2ccc(F)cc2)NC(=O)N1 (centres undefined) | 3.56 | -2.61 | -0.84 | 2.74 | 6.99 | 2.94 | 3.88 | 0.78 | 2.31 | 0.89 | 1.7 | -0.16 | -1.24 | 2.51 | 5.96 | 2.41 | 3.62 | 1.44 | 1.28 | 1.05
COc1ccc(-c2coc3ncnc(N)c23)cc1 | 2.51 | -0.31 | -3.44 | 4.37 | 13.4 | 4.69 | 7.25 | 1.38 | 5.26 | 1.11 | 2.95 | -2.53 | -4.3 | 3.88 | 8.12 | 2.89 | 11.6 | 2.15 | -0.74 | -2.41
O=C1NC(=O)C(c2cccc(Cl)c2)=C1Nc1ccc(O)c(Cl)c1 | 2.28 | -0.01 | 2.47 | 1.38 | 8.66 | 1.96 | 4.99 | 0.26 | 0.3 | -0.58 | 0.35 | -2.71 | -4.83 | -1.72 | 5.36 | 0.8 | 4.17 | -4.92 | 1.17 | 1.58
CS(=O)(=O)CCNCc1nc(-c2ccc3ncnc(Nc4ccc(F)c(Cl)c4)c3c2)cs1 | 3.66 | 2.2 | 1.52 | 2.36 | 5.56 | 2.75 | 5.6 | 2.57 | 1.21 | 0.83 | 1.73 | -0.47 | 1.62 | 1.55 | 16.8 | 1.95 | 5.42 | 6.61 | 5.06 | -0.56
CCc1cccc(NC(=O)Nc2ccc(Oc3ccc4nc(NC(=O)OC)[nH]c4c3)cc2)c1 | 2.79 | 1.41 | 2.28 | 2.41 | 3.05 | 1.54 | 6.14 | 0.54 | 0.33 | -0.64 | 1.54 | 0.34 | 1.37 | 0.8 | 2.44 | 0.28 | 3.23 | 5.24 | -4.52 | 
CCn1c(-c2nonc2N)nc2cncc(C(=O)N3CC[C@H](N)C3)c21 | 2.72 | -3.11 | -1.83 | -0.78 | 10.7 | 3.38 | 9.04 | 2.29 | 5.01 | 0.14 | 3.17 | -1.03 | -0.35 | 5.37 | 4.64 | 3.17 | 3.95 | -6.46 | -9.74 | -0.79
NC(=O)c1ccc(-c2nc(-c3ccccn3)c(-c3ccc4c(c3)OCO4)[nH]2)cc1 | 1.38 | -1.12 | 0.34 | 7.26 | 15.5 | 5.42 | 10.6 | 1.16 | 2.44 | 0.17 | 1.74 | -2.38 | -2.03 | 1.4 | -0.55 | 0.37 | 2.45 | -5.45 | -2.85 | 3.02
CCn1c(-c2nonc2N)nc2c(C#CC(C)(C)O)nc(OC[C@@H](N)c3ccccc3)cc21 | 1.84 | 0.05 | 3.01 | 1.93 | 1.14 | -1.91 | 1.34 | -0.23 | -0.87 | -1.46 | -0.24 | 0.57 | -0.56 | -3.76 | -3.41 | -2.59 | -3.08 | 0.16 | 2.95 | 0.21
CCn1c(-c2nonc2N)nc2cnc(Oc3cccc(NC(=O)c4ccc(OCCN5CCOCC5)cc4)c3)cc21 | -0.18 | -2.67 | -1.29 | 2.01 | 5.87 | 0.84 | 1.06 | -1.34 | 4.61 | 8.56 | 3.67 | -1.96 | -3.13 | 2.83 | 3.79 | 1.26 | 3.06 | -7.57 | -2.56 | 3.68
Nc1ncnc2occ(-c3ccc(NC(=O)Nc4cc(C(F)(F)F)cc(C(F)(F)F)c4)cc3)c12 | 2.23 | 1.52 | -0.42 | 2.48 | 11 | 0.21 | 8.68 | -0.42 | 14.5 | -0.95 | 10.2 | -0.82 | 0.68 | 0.61 | 2.7 | 2.62 | 3.45 | 1.16 | 2.78 | 0.12
CNC(=O)c1cncc(/C=C/c2c(Cl)cccc2Cl)c1 | 3.8 | 2.22 | 0.6 | 6.41 | 8.04 | 2.44 | 4.25 | 3.64 | 5.05 | 3.45 | 6.19 | -3.5 | -0.45 | 2.99 | 2.83 | 0.54 | 0.66 | -0.69 | 2.57 | -1.45
COc1ccc(-c2nn3ncccc3c2-c2ccnc(Nc3ccc(Cl)c(C(F)(F)F)c3)n2)cc1 | 4.01 | -2.03 | -0.79 | 4.58 | 36.1 | 2.93 | 16.8 | 0.64 | 1.01 | 1.67 | 0.36 | -1.95 | -0.38 | 1 | 10.4 | -0.59 | 2.57 | -1.86 | 0.08 | 19.3
CS(=O)(=O)CCN(CC#N)Cc1ccc(-c2ccc3ncnc(Nc4ccc(OCc5cccc(F)c5)c(Cl)c4)c3c2)o1 | 1.61 | -3.37 | -0.95 | 4.64 | 3.94 | 1.26 | 0.56 | 3.05 | 2.39 | 2.47 | 2.68 | -2.4 | -1.01 | 2.09 | 4.03 | 1.1 | 4.27 | 2.65 | 3.34 | 1.82
